# Results from PubChem BioAssay (NCATS).
# Where “and” joins values, the source holds several entries; their conditions need not be identical. Identical values can stand only once. Records with an inconclusive call do not appear. A structure can be active in one record and inactive in another. Values without a mark were called inactive. Calls of active or inactive are those of the source. Calls come from the whole dose curve; as a rule, active = well fitted activation curve with a large enough effect; inconclusive = small, poorly fitted or top-dose-only effect; inactive = no such curve, though single readings can be large or run the other way. Peptide text beside a SMILES is read from it. * marks the point of attachment. AFC = O=c1cc(C(F)(F)F)c2ccc(N*)cc2o1
# Molecular target: Cellular tumor antigen p53 (Homo sapiens) (UniProt P04637)
# Experiment: Primary qHTS for small molecule compounds that upregulate eGFP-tagged delta133p53alpha (in N-terminal) cells. (AID 2060322); note: nearly all actives have a fitted effect of over 75% in size;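 for activation: cells pre-induced with doxycycline then dosed without doxycycline; series mostly up to about 56 µM; 0% = DMSO vehicle and 100% = reference activator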
# Conditions: NCI-H358 eGFP-delta133p53alpha fluorescence, 24 h; activation: hits give high values
# Text: Assay Development and Screening Technology
# National Center for Advancing Translational Sciences (NCATS),
# National Institute of Health (NIH), Rockville, Maryland
# Cellular senescence (CS) is one of the hallmarks of aging and age-related diseases. Senescent cells are characterized by an irreversible growth arrest, an increase in senescence-associated beta-galactosidase (SA-beta-gal) activity and p16INK4a expression, an activation of the DNA damage response pathways, and the emergence of a senescence-associated secretory phenotype (SASP).
# Delta133p53alpha, a human/primate-specific p53 protein isoform, delays or inhibits the induction of CS and SASP in various types of human cells, including progeria-derived fibroblasts, primary normal astrocytes, and CD8+ T lymphocytes. Induction of delta133p53alpha with small molecule compounds may provide therapeutic opportunities for inhibition of senescence/SASP-associated pathologies in progeria syndromes, astrocyte-mediated neuroprotection in neurodegenerative diseases, and possibly prevention and treatment of a wider range of senescence- and aging-associated diseases.
# Here we report the development and validation of a cell-based quantitative high throughput screening (qHTS) assay in 1,536-well format. This qHTS assay uses the NCI-H358 cell line with doxycycline-inducible expression of enhanced green fluorescent protein (eGFP)-tagged delta133p53alpha, which allows efficient and highly quantitative measurement of the protein levels.
# PROTOCOL TABLE (as described by Inglese J, Shamu CE and Guy RK. 2007)
# SEQUENCE No. (e.g., 1, 2, 3, etc.); […] (e.g., Cells, Incubation, Reagent, etc.); VALUE; DESCRIPTION.
# 1; Cells; 4uL; 800 doxycycline treated cells / well in doxycycline-free media, 1536-well black, clear-bottom low base Aurora microplates.
# 2; Compounds; 23 nL; Kalypsis pin tool (Wako) equipped with 1536-well pin heads, 5-azacytidine positive control.
# 3; Incubation; 24 hr; 37C, 5% CO2; 95% relative humidity.
# 4; Aspiration; 1x; BioTek EL406 washer dispenser (Agilent).
# 5; Fixing; 3.5% paraformaldehyde, BioTek EL406 washer dispenser (Agilent).
# 6; Washing; 1x PBS; BioTek EL406 washer dispenser (Agilent).
# 7; Nuclei staining; 1:1000 dilution of Hoechst 33342 (Thermofisher), BioTek EL406 washer dispenser (Agilent).
# 8; Incubation; 20 min; in the dark at room temperature.
# 9; Washing; 2x, 1x PBS (ThermoFisher), BioTek EL406 washer dispenser (Agilent).
# 10; Reagent; 10 uL; 1x PBS per well, sealed with clear adhesive tape.
# NOTES (numbers refer to sequence numbers above).
# 1. NCI-H358 cells expressing eGFP-tagged delta133p53alpha were grown in T75 culture flasks and treated with doxycycline for 24h, at 10 ng/ml for eGFP-D133p53a cells (N-terminal cell) and 100 ng/ml for D133p53a-eGFP cells (C-terminal cells). Cells were trypsinized, counted using a Counted 3 Automated Cell Counter (Thermo Fisher), and diluted to a concentration of 200,000 cells/ml. A Multidrop Combi Reagent Dispenser (ThermoFisher) was used to dispense 800 cells/well in […] of doxycycline-free media, into 1536-well black/clear bottom low base plates (AuroraMicroplates).
# 2. After plating cells, 23 nl of compound library, DMSO vehicle control or positive control (5-azacytidine) were transferred by Pin Tool (Wako). The plate map layout was the same for each plate: (column 1) non-doxycycline treated cells + DMSO vehicle control; (column 2) doxycycline treated cells + DMSO vehicle control baseline; (column 3) doxycycline treated cells + positive control 57.5 uM final concentration 5-azacytidine; (column 4) doxycycline treated cells + serial dilution of 5-azacytidine, 16-point 1:2 titration spanning 1.8 nM to […] final concentration; (columns 5-48) doxycycline treated cells + titration of library compounds.
# 3. Cells were incubated at 37 °C, 5 % CO2, 95% RH with breathable metal lid for 24h.
# 4-10. […] After two washes, 10 ul of 1X PBS (Thermo Fisher) was dispensed to each well. Clear adhesive plate seals (VWR) were applied and plates stored at 4 °C.
# 11. […]
# Potency is the fitted concentration of half-maximal effect.
# Sequence of Cellular tumor antigen p53 (Homo sapiens) (P04637 whole entry, looked up): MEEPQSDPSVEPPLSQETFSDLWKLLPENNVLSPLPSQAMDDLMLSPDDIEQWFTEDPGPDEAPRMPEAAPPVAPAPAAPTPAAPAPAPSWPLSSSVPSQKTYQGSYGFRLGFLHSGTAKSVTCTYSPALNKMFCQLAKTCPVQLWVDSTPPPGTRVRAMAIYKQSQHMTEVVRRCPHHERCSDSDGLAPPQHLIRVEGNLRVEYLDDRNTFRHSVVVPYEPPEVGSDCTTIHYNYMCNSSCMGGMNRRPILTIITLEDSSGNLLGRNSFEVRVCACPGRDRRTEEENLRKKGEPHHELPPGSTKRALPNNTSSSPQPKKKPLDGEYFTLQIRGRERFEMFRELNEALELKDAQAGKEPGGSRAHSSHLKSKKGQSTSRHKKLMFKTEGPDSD
SMILES,activation,Potency
NOCC(=O)O,-16.6%,
COc1ccc2c(c1)CCCC2=O,18.6%,
CC(=O)OC1CC2(C)C3=CCC4(C)C5C(O)C(O)C(C(C)C)C5(C)CCC4(C)C3CCC2C(C)(C)C1OC1OC(CO)C(O)C(O)C1O (stereo not given),-1.53%,
On1ncc(C2CCNCC2)c1-c1cccc(-c2ccccc2)c1,-8.11%,
CC(=O)N[C@@H](Cc1c[nH]c2ccccc12)C(=O)N[C@@H](CCC(=O)O)C(=O)N[C@@H](Cc1cnc[nH]1)C(=O)N[C@@H](CC(=O)O)C(=O)Nc1ccc2c(C(F)(F)F)cc(=O)oc2c1 (Ac-WEHD-{AFC}),-4.33%,
CC[C@H]1OC(=O)[C@H](C)[C@@H](O[C@H]2C[C@@](C)(OC)[C@@H](O)[C@H](C)O2)[C@H](C)[C@@H](O[C@@H]2O[C@H](C)C[C@H](N(C)C)[C@H]2O)[C@@](C)(O)C[C@@H](C)[C@@H]2N[C@@H](COCCOC)OC([C@H]2C)[C@]1(C)O,7.16%,
CC(=O)NCCc1c[nH]c2ccc(O)cc12,10.8%,
CC(=O)NCC(=O)N1[C@H]2CC[C@H]1c1cc(Nc3ncc(C(F)(F)F)c(NC4CCC4)n3)ccc12,32.7%,
C/C=C/C=C/C(=O)O[C@@H]1C=C2COC(=O)[C@]2(O)[C@@]2(C)CCCC(C)(C)[C@H]12,-3.82%,
CCC(CC)[C@H](NC(C)=O)[C@@H]1[C@H](O)[C@@H](C(=O)O)C[C@@H]1N=C(N)N,7.36%,
COc1ccc2c(OCc3nnc4ccc(-c5ccccc5)nn34)ccnc2c1,-0.776% and -8.11%,
c1ccc2c(CC3=NCCN3)cccc2c1,-10%,
COc1cc(-c2nn(C3CCC(N4CCN(C(C)=O)CC4)CC3)c3ncnc(N)c23)ccc1NC(=O)c1cc2ccccc2n1C (stereo not given),17.1%,
CNC(=O)c1c(I)c(NC(C)=O)c(I)c(C(=O)O)c1I,-8.47%,
CC(=O)OC1CC2(C)C(CCC(C)C23Cc2c(O)cc(CO)c(C=O)c2O3)C(C)(C)C1O (stereo not given),23.7%,
C[C@@H]1O[C@@H](O[C@H]2[C@H](O)[C@@H](C(=O)O)O[C@@H](O[C@H]3CC[C@@]4(C)C(CC[C@]5(C)C4CC=C4C6CC(C)(C)CC[C@]6(C(=O)O)CC[C@]45C)C3(C)C)[C@@H]2O[C@@H]2O[C@H](CO)[C@@H](O)[C@H](O)[C@H]2O)[C@H](O)[C@H](O)[C@H]1O (stereo not given in full),-2.29%,
Cc1cc(C(C)Nc2ccccc2)c2nc(N3CCOCC3)cc(=O)n2c1 (stereo not given),9.6% and -9.82%,
Cc1ccc(=O)n(-c2ccccc2)c1,1.01%,
CN1C(=O)C[C@H](C(=O)N[C@@H](Cc2cnc[nH]2)C(=O)N2CCC[C@@H]2C(N)=O)NC1=O,8.59%,
C=CC(C)(O)CC/C=C(\C)C(=O)O[C@@H]1[C@@H](O)[C@H](OC(C)(C=C)CC/C=C(\C)C(=O)O[C@@H]2O[C@H](CO)[C@@H](O)[C@H](O)[C@H]2O)O[C@H](CO)[C@H]1OC(=O)/C(C)=C/CCC(C)(O)C=C (stereo not given in full),-19.8%,

SMILES,activation,Potency
CS(=O)(=O)c1ccccc1N1CCN(c2nc3c(c(=O)[nH]2)CSCC3)CC1,11.5%,
COc1cc(C(=O)NCC2(N(C)C)CCCC2)cc(OC)c1OCc1ccccc1,-8.11%,
C=C1C(=O)OC2/C=C(\CO)CC/C=C(\C=O)CC(OC(=O)CC(C)C)C12 (stereo not given),,14.8 µM (active)
CCN(CC)CC(=O)Nc1c(C)cccc1C,-3.35% and -7.58%,
O=C(O)[C@H](CC(=O)N1C[C@H]2CCCC[C@H]2C1)Cc1ccccc1,38.3%,
CCOC1OC(=O)C[C@H]1NC(=O)[C@@H]1CCCN1C(=O)[C@@H](NC(=O)c1ccc(N)c(Cl)c1)C(C)(C)C (stereo not given in full),110%,
Cc1ncc([N+](=O)[O-])n1CC(O)CN1CCOCC1 (stereo not given),-11%,
CC(C)CC1NC(=O)C2CC3(O)c4ccccc4NC3N2C1=O (stereo not given),-9.92%,
CC[C@@H]([C@H](C)O)n1ncn(-c2ccc(N3CCN(c4ccc(OC[C@@H]5CO[C@@](Cn6cncn6)(c6ccc(F)cc6F)C5)cc4)CC3)cc2)c1=O,22.6%,
CN1CCc2c(c3ccccc3n2Cc2ccc(C(=O)NO)cc2)C1,77.5%,34.3 µM (active)
Nc1nc(=O)n([C@@H]2O[C@H](CO)[C@@H](O)[C@@H]2F)cc1I,-22%,
C/C=C/c1cc(OC)c2c(c1)[C@@H](C)[C@@H](c1ccc(O)c(OC)c1)O2,-16%,
OC1(c2ccccc2)CCNCC1,0.565%,
CC(=Cc1ccccc1)C=C1SC(=S)N(CC(=O)O)C1=O,-1.94%,
CC1=C(C/C=C(\C)CCC[C@H](C)CCC[C@H](C)CCCC(C)C)C(=O)c2ccccc2C1=O,18.6%,
C[C@]1(OC(=O)/C=C\c2ccc(O)cc2)C[C@@H](O)[C@]2(O)C=CO[C@@H](O[C@@H]3O[C@H](CO)[C@@H](O)[C@H](O)[C@H]3O)C12 (stereo not given in full),23.7%,
COc1cccc(CNC(=O)Nc2nc(-c3ccncc3)cs2)c1,-8.04%,
C=C1CO[C@@]2(O[C@H]3CC4C5CC=C6C[C@@H](O)C[C@@H](O[C@@H]7OC[C@H](O)[C@H](O[C@@H]8OC[C@@H](O)[C@H](O)[C@H]8O)[C@H]7O[C@@H]7O[C@@H](C)[C@H](OC(C)=O)[C@@H](OC(C)=O)[C@H]7OC(C)=O)[C@]6(C)C5CC[C@]4(C)[C@@H]3[C@@H]2C)[C@@H](O)[C@H]1OC1OC(C)C(O)C(O)C1O (stereo not given in full),-6.87%,
CC1(C)CC=C(C#Cc2ccccc2)c2cc(/C=C/c3ccc(C(=O)O)cc3)ccc21,-5.73%,
